# Data reported in PubChem BioAssay (Tox21).
# Inconclusive results are not listed. Values without a mark were called inactive. The call rests on the fitted dose curve; in most records, active means well fitted cell-killing curve with a large enough effect in the repeat runs; inconclusive means weak or mixed curves; inactive means flat fitted curve, though single readings scatter. Non-standard residues stand in square brackets, D forms with d. Residues, ends and D or L forms follow the SMILES beside them. *: point of attachment. Sta = CC(C)C[C@H](N)[C@@H](O)CC(=O)O; Isovaleryl = CC(C)CC(=O)*
# Experiment: qHTS RealTime-Glo MT Cell Viability Assay in HepG2 cells - 16 hour (AID 1224885); further: nearly all actives have a fitted effect of over 50% in size
# Conditions: RealTime-Glo luminescence; series mostly up to 76.8 µM; activity change, negative = cytotoxic: at the top concentration
# How it was run: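 HepG2 suspension premixed with RealTime-Glo reagents is plated at 600 cells per well and left 5 h at 37 C/5% CO2. Compounds in DMSO then go in, and bioluminescence reflecting viable cell number is recorded over 40 h.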
# On the % scale 0 is the no-effect control and ±100 the full control effect.
row,SMILES,"activity change, negative = cytotoxic"
1,CC(C)CC(=O)N[C@H](C(=O)N[C@H](C(=O)N[C@@H](CC(C)C)[C@@H](O)CC(=O)N[C@@H](C)C(=O)N[C@@H](CC(C)C)[C@@H](O)CC(=O)O)C(C)C)C(C)C (Isovaleryl-VV[Sta]A[Sta]-OH),2.17% [at 35.3 µM]
2,CCCCCCC(=O)c1ccccc1,0.38%
3,CNC(=O)c1c(I)c(NC(C)=O)c(I)c(C(=O)O)c1I,2.24% [at 35.3 µM]
4,CCCCCCCCCCCCCC(=O)OCC,2.53%
5,C=CCN(CC=C)CC=C,1.64%
6,O=C(O)CCC(=O)Nc1ccc(S(=O)(=O)Nc2nccs2)cc1,-1.22% [at 35.3 µM]
7,CC(O)C(CO)C(C)O (stereo unspecified),0.957%
8,O=C(O)/C=C(\CC(=O)O)C(=O)O,2.82% [at 35.3 µM]
9,CC(=O)Nc1ccc(S(=O)(=O)Nc2cc(C)on2)cc1,5.34% [at 35.3 µM]
10,C[C@@H](CN1CC(=O)NC(=O)C1)N1CC(=O)NC(=O)C1,6.39% [at 35.3 µM]
11,CCN(CC)CC,-1.3%
12,CCCCCCCCOCCC#N,-3.05%
13,CC/C=C/CCCCCCCCCCOC(C)=O,7.68%
14,CC/C=C\CCOC(=O)c1ccccc1,-10.3%
15,COC(=O)c1ccc(C(=O)O)cc1,0.298%
16,COC(=O)C(c1ccccc1Cl)N1CCc2sccc2C1 (stereo unspecified),-0.833% [at 35.3 µM]
17,CCCCOCCCC,0.494%
18,Cc1ccc2ccccc2n1,0.984%

row,SMILES,"activity change, negative = cytotoxic"
1,CC(C)(C)c1ccc(N)cc1,-6%
2,Cc1ccccc1OCC(=O)O,3.05%
3,O=C(O)Cc1c(Cl)ccc(Cl)c1Cl,-0.379%
4,CCCCCCCCCCCCCCBr,2.98%
5,C=C(C)C(=O)OCCOC1CC2CC1C1C=CCC21 (stereo unspecified),-0.807%
6,CCCCCCCC(=O)N(C)C,0.621%
7,COC(=O)/C=C(\C)CCC=C(C)C,2.85%
8,Clc1cc(Cl)c(Cl)c(Cl)c1Cl,0.206%
9,CCCc1ncc(C(=O)O)s1,1.42% [at 35.3 µM]
10,Cc1cc(C)c(N)c(Cl)c1,4.21%
11,CC(C)C(=O)Nc1cccc(C2CN3CCSC3=N2)c1 (stereo unspecified),0.776% [at 35.3 µM]
12,CCO/C=C1\N=C(c2ccccc2)OC1=O,1.07%
13,CC(C)(C)C(=O)NCCCC(=O)O,4.08% [at 35.3 µM]
14,C=CCCCCCCCCCCCCCC,-0.802% [at 15.8 µM]
15,Clc1ccc2c(c1)Nc1ccccc1S2,-2.61% [at 35.3 µM]
16,Cc1ccc2cccnc2c1,-0.165%
17,Cc1ccc(OC(=O)CC(C)C)cc1,1%
18,CC(=O)c1c(C)cc(C(C)(C)C)cc1C,-12.1%
